Results taken from PubChem BioAssay.
Values without a mark were called inactive. The source made the active and inactive calls.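 Rule for the calls, unless noted: active = mean inhibition above 46.5%, the solvent-only control mean plus 3 SD; inactive = the rest.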

What was measured:
[1] = test system: transactivating tegument protein VP16 (Human herpesvirus 1); experiment: compounds suppressing VP16-driven luciferase signal – cell-based, luminescence, single concentration, counter-screen for SRC2 inhibitor project (AID 652007; in the data active = inhibition above about 36%); settings: cell-based VP16 transactivation luciferase reporter, at 8.9 µM, hits give high values
[2] = target: Nuclear receptor coactivator 2 (Homo sapiens) (UniProt Q15596); experiment: inhibition of GAL4-SRC2 driven luciferase expression – cell-based, luminescence, HEK293, triplicate, confirmation (AID 652008); settings: HEK293 GAL4-SRC2 luciferase reporter, at 8.9 µM, hits give high values;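 note: 0% = DMSO-treated cells and 100% = Gossypol at 36 µM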
Nuclear receptor coactivator 2 (Homo sapiens), sequence (Q15596 whole entry, looked up, the tested form may be a part): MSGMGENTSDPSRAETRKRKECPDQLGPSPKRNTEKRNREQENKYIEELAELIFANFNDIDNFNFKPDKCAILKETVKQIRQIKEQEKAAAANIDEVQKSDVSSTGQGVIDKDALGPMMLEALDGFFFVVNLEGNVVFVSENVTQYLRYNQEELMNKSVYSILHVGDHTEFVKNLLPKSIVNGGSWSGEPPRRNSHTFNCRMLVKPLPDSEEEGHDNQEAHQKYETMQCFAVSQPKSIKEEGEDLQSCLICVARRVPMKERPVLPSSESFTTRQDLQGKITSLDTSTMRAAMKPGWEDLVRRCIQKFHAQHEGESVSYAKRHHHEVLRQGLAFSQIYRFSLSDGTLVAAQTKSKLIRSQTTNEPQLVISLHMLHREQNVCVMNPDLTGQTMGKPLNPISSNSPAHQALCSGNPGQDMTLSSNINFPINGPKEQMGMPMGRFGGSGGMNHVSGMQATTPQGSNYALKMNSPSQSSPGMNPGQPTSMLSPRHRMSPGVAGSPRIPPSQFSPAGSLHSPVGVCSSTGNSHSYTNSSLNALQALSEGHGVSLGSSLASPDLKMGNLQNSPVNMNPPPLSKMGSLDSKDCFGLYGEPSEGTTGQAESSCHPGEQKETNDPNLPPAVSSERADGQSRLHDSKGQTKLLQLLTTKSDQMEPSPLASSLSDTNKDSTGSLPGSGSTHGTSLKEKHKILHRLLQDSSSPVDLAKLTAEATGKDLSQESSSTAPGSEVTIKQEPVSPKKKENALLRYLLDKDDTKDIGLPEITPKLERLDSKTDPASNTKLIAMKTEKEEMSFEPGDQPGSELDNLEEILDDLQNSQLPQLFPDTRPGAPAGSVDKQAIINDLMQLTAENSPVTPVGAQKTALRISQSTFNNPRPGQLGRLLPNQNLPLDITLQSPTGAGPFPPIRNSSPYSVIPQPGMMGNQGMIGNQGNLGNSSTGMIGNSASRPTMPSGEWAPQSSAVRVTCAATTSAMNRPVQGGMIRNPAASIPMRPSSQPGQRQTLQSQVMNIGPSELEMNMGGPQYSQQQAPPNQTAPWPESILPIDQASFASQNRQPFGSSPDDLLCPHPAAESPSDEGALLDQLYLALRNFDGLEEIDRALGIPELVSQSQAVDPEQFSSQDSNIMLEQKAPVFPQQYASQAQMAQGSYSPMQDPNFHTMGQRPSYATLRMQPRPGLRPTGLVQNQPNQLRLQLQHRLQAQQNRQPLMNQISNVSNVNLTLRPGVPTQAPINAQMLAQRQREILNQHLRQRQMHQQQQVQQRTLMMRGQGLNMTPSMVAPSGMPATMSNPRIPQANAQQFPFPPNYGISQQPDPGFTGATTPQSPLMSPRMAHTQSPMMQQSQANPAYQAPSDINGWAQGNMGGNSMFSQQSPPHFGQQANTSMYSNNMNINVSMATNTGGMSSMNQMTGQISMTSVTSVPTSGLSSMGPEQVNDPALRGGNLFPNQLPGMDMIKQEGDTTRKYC

Structure (SMILES)	inhibition [1]	inhibition [2]
O=C(N/N=C/c1ccc([N+](=O)[O-])o1)c1cc2ccccc2o1	21.6%	56.4% (active)
COc1ccc(CN=C(Nc2ccccc2)SC2CC(=O)NC2=O)cc1 (stereo unspecified)	-5.45%	-13.2%
COc1ccc(NC(=O)NCc2ccccc2F)cc1OC	-0.66%	-17.2%
Cc1ccc(C2CC(c3cccs3)=NN2C(=O)CSC2=NCCS2)cc1 (stereo unspecified)	17.9%	16.1%
CN(C)c1ccc(/C=C2\SC(=O)N(CCc3nnc(N)s3)C2=O)cc1	-23.4%	27.1%
Oc1ccc(N=Nc2ccc3c(c2)OCCO3)c(O)c1	-71.4%	35.1%
N#Cc1c(NC(=O)CCCC(=O)O)sc2c1CCCCC2	-8.88%	44%
COc1cccc2c1C(CO)N1C(C#N)C3CC(C(=O)O)C(C1C2)N3C (stereo unspecified)	40.5% (active)	66.1% (active)
Cc1ccc(S(=O)(=O)/N=C(\N)c2ccc(F)cc2)cc1	5.17%	-14.9%
Cc1cccc(C)c1NC(=O)CN1CCN(C/C=C/c2ccccc2)CC1	-15.1%	-3.36%
CCCCN1C[C@@H](COCc2ccccc2)Oc2cc(F)ccc2S1(=O)=O	-1.24%	11.9%
C=C1C(=O)O[C@@H]2C[C@@H](C)[C@@H]3C=CC(=O)[C@@]3(C)[C@@H](OC(C)=O)[C@H]12	96% (active)	91% (active)
CCn1nc(NC(=O)C(C)C)c2cc3cccc(C)c3nc21	3.87%	15.9%
O=C(NCCc1ccccc1)c1ccc2c(c1)OCO2	-13.4%	16.7%
C=CCNc1nc2ccccc2nc1NS(=O)(=O)c1ccc(Cl)cc1	-13.4%	-1.65%
CCOc1ccccc1OCCCCOc1ccccc1F	-9.29%	-12.6%
N#CCCN(C(=O)COC(=O)C1CCN(S(=O)(=O)c2ccccc2C(F)(F)F)CC1)c1ccccc1	0.12%	11.1%

Structure (SMILES)	inhibition [1]	inhibition [2]
COc1ccc(C)cc1Nc1n[n+](-c2ccccc2)c(-c2c(Cl)cccc2Cl)s1	19.4%	22.7%
COc1ccc(CN2C[C@H](Cc3ccccc3)[C@@H](CC(=O)Nc3ccccc3)C2=O)cc1	-10.9%	1.81%
O=C(CN1C(=O)NC2(CCCCC2)C1=O)Oc1ccc2c(C(F)(F)F)cc(=O)oc2c1	-11.6%	-1.74%
CCOc1ccc(NS(=O)(=O)c2ccc(C(=O)NC3CCN(Cc4ccccc4)CC3)cc2)cc1	-3.23%	8.19%
COn1c2c(c3c4nonc4ccc31)CCCC2	0.98%	18.7%
COc1cc(C)c(Br)cc1S(=O)(=O)NCc1cccs1	-10.6%	-12.6%
COc1ccc(C(=O)NC2CC3CCCC(C2)N3CC(C)C)cc1 (stereo unspecified)	2.31%	-12.2%
Nc1cccc(-c2cc3ccccc3oc2=O)c1	22.1%	56.9% (active)
O=C(Nc1ccc(F)cc1)c1nc(S(=O)(=O)Cc2ccccc2)ncc1Cl	36.6% (active)	37.9%
COc1cc(/C=N/NC(=O)c2ccc(COc3cc(C)ccc3C(C)C)cc2)cc(OC)c1O	-2.59%	62.9% (active)
CC(C)N(C(=O)[C@H]1C[C@H](CC(=O)NCCc2ccccn2)C(=O)N2CCc3c([nH]c4cc(-c5ccco5)ccc34)[C@]12C)C(C)C	-4.18%	-6.81%
C=C1CCC2C(C)(C)CCC[C@]2(C)[C@H]1CC1=C(O)C(=O)C(CO)=CC1=O (stereo partly specified)	93.6% (active)	98.8% (active)
CCCSc1ccc2nc(-c3ccccc3)cn2c1	-24.4%	58% (active)
COc1cc(NC(=O)CSCC(=O)Nc2cccc(C(F)(F)F)c2)c(Cl)cc1Cl	5.02%	5.14%
COc1ccc2nc(Sc3c([N+](=O)[O-])nc(C)n3Cc3ccccc3)[nH]c2c1	13.1%	37.8%
CCn1nc(C)cc1-c1nnc(Sc2ncc([N+](=O)[O-])s2)n1C	85.2% (active)	93.9% (active)
